Screening results: PubChem, National Center for Advancing Translational Sciences (NCATS)
TDP1 cell CPT: DT40-hTDP1 cell growth loss with CPT; AID 686979; chicken DT40 Tdp1-/-;hTDP1 cells + 20 nM CPT, ATP luminescence, 48 h; actives 12% (n = 420,000); Potency, µM (titrated, usually from 46.2 µM), for the others: at the highest dose activity change, negative = growth inhibition, hits mostly inhibitors; further: nearly all actives have a fitted effect of over 55% in size
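Chicken DT40 Tdp1-/- cells stably complemented with human TDP1 were seeded at 400 cells/well in medium containing 20 nM camptothecin, exposed to pin-transferred compounds, and grown at 37 °C for at least 48 hr. Viability was read as ATP luminescence.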
HT1080-NT tox: kills 2HG-producing HT-1080-NT fibrosarcoma cells | HT-1080-NT fibrosarcoma viability, CellTiter-Glo ATP luminescence, 48 h | Potency, µM (series often up to 46.1 µM), for inactives: at the top dose activity, negative = less viability, usual class: cytotoxic | actives 1.6% (n = 360,000) | AID 686970;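 further: NT is the 2HG producing partner of a matched IDH1 knockdown line; 0% = DMSO-treated cells and -100% = media-only wells without cells; nearly all actives have a fitted effect of over 55% in size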
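Fibrosarcoma NT cells, 750 per well in 5% FBS RPMI, were exposed to compound for 48 hours. Viability: CellTiter-Glo luminescence.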
KB-V1 MDR tox: kills drug-selected multidrug resistant KB-V1 cells. KB-V1 MDR cells viability, CellTiter-Glo, 72 h. Potency, µM (doses to about 46.1 µM), hits mostly cytotoxic. actives 3.4% (n = 400,000); further: nearly all actives have a fitted effect of over 60% in size
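KB-V1, DMEM (no phenol red) + 10% FBS; cpd pin-transferred, titration series; 72 h, 37 degrees C; CellTiter-Glo, luminescence. Data normalized, curve-fit.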
KB-3-1 cytotox: kills parental KB-3-1 adenocarcinoma cells; actives 1.4% (n = 400,000); KB-3-1 viability, CellTiter-Glo ATP luminescence, 72 h; Potency, µM (top dose mostly 46.1 µM), usual class: cytotoxic; further: nearly all actives have a fitted effect of over 60% in size
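Parental KB-3-1 viability, qHTS format: 72 h compound exposure, 37 °C; CellTiter-Glo; media-only wells and DMSO plates as controls; concentration-effect fits on corrected data.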
HT1080 IDH1KD tx: HT-1080 IDH1 knockdown cell toxicity (counter line); Potency, µM (titrated, usually from 46.1 µM), inactives show at the top dose activity, negative = toxicity, most hits filed as cytotoxic; HT-1080 IDH1 knockdown viability, ATP luminescence, 48 h; actives 2% (n = 360,000);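 further: 0% = DMSO wells and -100% = cell-free medium wells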
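In this qHTS, HT-1080 cells depleted of IDH1 are exposed for 48 h at 37 °C to compound titrations. Toxicity is scored from CellTiter-Glo luminescence, with DMSO as full viability and medium alone as none.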
DT40 TDP1 no CPT: qHTS for Inhibitors of human tyrosyl-DNA phosphodiesterase 1 (TDP1): qHTS in cells in absence of CPT; DT40 Tdp1-/- hTDP1 cells, no CPT, ATP luminescence, 48 h; actives 15% (n = 420,000); Potency, µM (doses to about 46.2 µM), for the others: top-dose activity change, negative = growth inhibition, actives largely listed as inhibitors; further: nearly all actives have a fitted effect of over 55% in size
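Chicken DT40 Tdp1-/- cells complemented with human TDP1, screened without camptothecin (DMSO vehicle only), 400 cells/well. Compounds pin-transferred, cells incubated at 37 °C for at least 48 hr. Growth read as ATP-dependent luminescence (CellTiter-Glo, 30 min at RT).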
* marks the source's active call; other numbers are inactive results; i = inactive; ? = inconclusive; . = not tested or not shown; [ ] = another dose, or the depositor's remark. Only some compounds are listed: those with a hit (about 19% of all), similar ones and a draw of the others. The call rests on the fitted dose curve; in most records, active means well fitted curve in the direction sought with a large enough effect; inconclusive means small, poorly fitted or top-dose-only effect, or another doubt; inactive means no such curve, though single readings can be large; an effect the other way counts as inactive or inconclusive. Unless noted, on the % scale 0 is the no-effect control and ±100 the full control effect; potency means the concentration at half of the fitted maximal effect.

SMILES | TDP1 cell CPT | HT1080-NT tox | KB-V1 MDR tox | KB-3-1 cytotox | HT1080 IDH1KD tx | DT40 TDP1 no CPT
CCN(CC)S(=O)(=O)c1cccc(-c2nnc(SCC(=O)c3ccc(Cl)s3)n2C)c1 | ? | -2.1% | i | i | -1.1% | ?
COCCn1cc(C(=S)N2CCCCC2)c2ccccc21 | 0.4% | 2.6% | i | i | -4.4% | ?
CC(C)C(=O)NC(=S)Nc1ccc(S(=O)(=O)NC2CCCCC2)cc1 | ? | -8.3% | ? | i | -4.4% | -25.9%
CC(=O)c1ccc(Nc2cc(C)nc3nc(Cc4ccc(Cl)cc4)nn23)cc1 | ? | . | i | i | . | -16.7%
Cc1ccccc1CNC(=O)c1cc2cc(S(=O)(=O)N3CCCCC3)ccc2n1C | ? | . | . | . | . | 18.4µM*
Cc1ccc(Sc2cnccc2C#N)cc1 | -23.9% | 6.0% | i | i | 12.5% | -10.0%
C=CCN(C(=O)CSc1nc2ccsc2c(=O)n1Cc1ccc(C(=O)O)cc1)c1ccccc1 | 1.9% | -1.4% | i | i | -6.0% | -0.8%
Cc1cc(C)cc(NC(=O)Cn2nnc(C(=O)NCc3ccc(F)cc3)c2N)c1 | 20.6µM* | -4.0% | i | i | -4.3% | ?
S=C(NCc1ccccn1)NN=Cc1ccccn1 | 0.146µM* | -25.2% | ? | i | ? | 0.146µM*
CC(=O)N(/N=C/c1ccc(C)cc1)c1nc(CCl)cs1 | 14.6µM* | -3.7% | i | i | -2.5% | ?
O=C(CN(CCO)c1ccccc1)Nc1cccc(S(=O)(=O)N2CCCC2)c1 | 18.4µM* | -9.2% | i | i | -9.2% | ?
CSc1ccc(CN(C)Cc2cc(=O)oc3c(C)c(C)ccc23)cc1 | 20.6µM* | -1.6% | i | i | -6.0% | ?
Cc1cc2c(Nc3ccc(C(=O)O)cc3)ncnc2s1 | 17.8% | -4.2% | i | i | -5.8% | 17.1%
CCOC(=O)c1ccccc1NC(=O)CN1C(=O)CC(c2ccccc2)Sc2ccccc21 (stereo unspecified) | . | . | 11.6µM* | ? | . | .
O=C1Nc2ccccc2/C1=C/c1ccc([N+](=O)[O-])cc1 | -7.1% | -1.3% | i | i | 4.3% | 11.0%
COc1ccc(O)c(-c2cc(-c3cccc(Br)c3)n[nH]2)c1 | ? | ? | ? | i | ? | 16.4µM*
